Shown are actives, neighbours in structure and some others; about 19% of the full set was active somewhere.
HT1080 IDH1KD tx: qHTS for induction of synthetic lethality in tumor cells producing 2HG: qHTS for the HT-1080-IDH1KD cell line; HT-1080 IDH1 knockdown viability, ATP luminescence, 48 h; Potency, µM (doses to about 46.1 µM), actives largely listed as cytotoxic; 360,000 compounds, 2% hits; AID 686971, 2013
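CellTiter-Glo luminescence after 48 h compound exposure at 37 degrees C of IDH1-knockdown HT-1080 cells in 5% FBS RPMI. %Activity scaled between DMSO wells and cell-free media wells, with curves fitted and assigned curve classes.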
DT40 TDP1 CPT: qHTS for Inhibitors of human tyrosyl-DNA phosphodiesterase 1 (TDP1): qHTS in cells in presence of CPT | chicken DT40 Tdp1-/-;hTDP1 cells + 20 nM CPT, ATP luminescence, 48 h | Potency, µM (highest dose often 46.2 µM), actives largely listed as inhibitors | 420,000 compounds, 12% hits; further: nearly all actives have a fitted effect of over 55% in size
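Chicken DT40 Tdp1-/- cells stably complemented with human TDP1 were seeded at 400 cells/well in medium containing 20 nM camptothecin, exposed to pin-transferred compounds, and grown at 37 °C for at least 48 hr. Viability was read as ATP luminescence.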
TDP1 cell noCPT: qHTS for Inhibitors of human tyrosyl-DNA phosphodiesterase 1 (TDP1): qHTS in cells in absence of CPT; 420,000 compounds, 15% hits; Potency, µM (series often up to 46.2 µM), hits mostly inhibitors; AID 686978, 2013; DT40 Tdp1-/- hTDP1 cells, no CPT, ATP luminescence, 48 h; further: nearly all actives have a fitted effect of over 55% in size
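Growth kinetics read by CellTiter-Glo luminescence after ≥48 hr at 37 °C. Cells: DT40 Tdp1-/- stably carrying human TDP1, 400 per well, compound exposure in the absence of CPT (DMSO vehicle).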
IL-1B inflam inh: qHTS for Inhibitors of Inflammasome Signaling: IL-1-beta AlphaLISA Primary Screen; THP-1 LPS/ATP IL-1B secretion, AlphaLISA, 16 h; hits give low values; activity change, % at 57.5 µM; 360,000 compounds, 4.7% hits; in the data active means activity change below about -50%; inconclusive means mostly about -30% to -49%
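THP-1 cells pretreated 1 hr with compounds (up to 57.5 uM final), then stimulated with LPS (250 ng/mL final) plus ATP (1.25 mM final); secreted IL-1B measured by AlphaLISA after 16 hr, decreased signal indicating inhibition.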
HT1080NT lethal: qHTS for induction of synthetic lethality in tumor cells producing 2HG: qHTS for the HT-1080-NT fibrosarcoma cell line; HT-1080-NT fibrosarcoma viability, CellTiter-Glo ATP luminescence, 48 h; Potency, µM (titrated, usually from 46.1 µM), hits mostly cytotoxic; 360,000 compounds, 1.6% hits; AID 686970, 2013;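 further: NT is the 2HG producing partner of a matched IDH1 knockdown line; nearly all actives have a fitted effect of over 55% in size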
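HT-1080-NT fibrosarcoma cells (2HG-overproducing), 750 cells/well in RPMI with 5% FBS, dosed after 2 h and incubated 48 h at 37C. CellTiter-Glo luminescence normalized to DMSO and no-cell wells; concentration-response curves fitted and classed.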
ELG1 repair inh: qHTS screen for small molecules that inhibit ELG1-dependent DNA repair in human embryonic kidney (HEK293T) cells expressing luciferase-tagged ELG1; HEK293T ELG1-luciferase reporter, luminescence, 16 h; DNA damage induced by 5-fluorouridine; Potency, µM (titrated, usually from 46.1 µM), usual class: inhibitors; 330,000 compounds, 2.3% hits; further: nearly all actives have a fitted effect of over 55% in size
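HEK293T cells expressing luciferase-tagged ELG1 (2,000/well) received 5-Fluorouridine plus compound or DMSO for 16 hr at 37 °C. Luciferase was read by ONE-Glo luminescence after 30 min at room temperature.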
Hits are given with their value. Unless noted, the call rests on the fitted dose curve; in most records, active means well fitted curve in the direction sought with a large enough effect; inconclusive means small, poorly fitted or top-dose-only effect, or another doubt; inactive means no such curve, though single readings can be large; an effect the other way counts as inactive or inconclusive.

`CCc1ccc(CN(C)C(=O)c2cc(=O)c3ccccc3o2)cc1` gave HT1080 IDH1KD tx inactive, DT40 TDP1 CPT inconclusive, TDP1 cell noCPT inactive, IL-1B inflam inh inactive, HT1080NT lethal inactive and ELG1 repair inh inactive.
`Cc1nnc(N2C(=O)c3oc4ccccc4c(=O)c3C2c2ccc(F)cc2)s1` (centres undefined) gave DT40 TDP1 CPT inactive and TDP1 cell noCPT inactive.
`CC1CCC(NC(=O)c2cc(S(=O)(=O)N3CCCCC3)ccc2N2CCOCC2)CC1` (centres undefined) gave HT1080 IDH1KD tx inactive, DT40 TDP1 CPT inconclusive, TDP1 cell noCPT inconclusive, IL-1B inflam inh inactive, HT1080NT lethal inactive and ELG1 repair inh inactive.
Screening Cc1ccc(CSCc2ccc(C(=O)NCCCN3CCOCC3)o2)cc1 returned HT1080 IDH1KD tx inactive, DT40 TDP1 CPT inconclusive, TDP1 cell noCPT 6.51µM, IL-1B inflam inh inactive, HT1080NT lethal inactive and ELG1 repair inh inactive.
For COc1ccc(Cc2nnc(NC(=O)C(C)(C)C)s2)cc1 the results were HT1080 IDH1KD tx inactive, DT40 TDP1 CPT inactive, TDP1 cell noCPT inactive, IL-1B inflam inh inactive, HT1080NT lethal inactive and ELG1 repair inh inactive.
Screening Cc1cc(N2CCCC2=O)cc(C)c1S(=O)(=O)NCCOc1ccc(C(C)(C)C)cc1 returned HT1080 IDH1KD tx inconclusive, DT40 TDP1 CPT 7.31µM, TDP1 cell noCPT 7.31µM, IL-1B inflam inh -54.4, HT1080NT lethal inconclusive and ELG1 repair inh 20.6µM.
For Cc1cccc(Nc2ncnc3onc(-c4cccc(Cl)c4)c23)c1 the results were HT1080 IDH1KD tx inactive, DT40 TDP1 CPT 21µM, TDP1 cell noCPT inconclusive, IL-1B inflam inh inactive, HT1080NT lethal inactive and ELG1 repair inh inactive.
Screening COc1ccc(CNC(=O)[C@H](C)N2C(=O)N3CCc4c([nH]c5ccc(OC)cc45)[C@@]3(C)C2=O)cc1 returned HT1080 IDH1KD tx inactive, DT40 TDP1 CPT inconclusive, TDP1 cell noCPT inconclusive, IL-1B inflam inh inactive, HT1080NT lethal inactive and ELG1 repair inh inactive.
c1ccc(Sc2ccccc2CN2CCCC2)cc1 was read as HT1080 IDH1KD tx inactive, DT40 TDP1 CPT inactive, TDP1 cell noCPT inactive, IL-1B inflam inh inactive and HT1080NT lethal inactive.
Cc1ccc([N+](=O)[O-])cc1NC(=O)CN(c1ccccc1)S(=O)(=O)N(C)C was read as DT40 TDP1 CPT inactive and TDP1 cell noCPT inactive.
Screening C[C@@H]1CC[C@]2(C(=O)O)CC[C@]3(C)C(=CCC4[C@]56CC[C@@](O)(OC5)C(C)(C)C6CC[C@]43C)C2[C@H]1C (some centres undefined) returned HT1080 IDH1KD tx inconclusive, DT40 TDP1 CPT 13µM, TDP1 cell noCPT 18.4µM, IL-1B inflam inh inactive, HT1080NT lethal inconclusive and ELG1 repair inh inactive.
Screening CC(C)(C)OC(=O)N1CCC[C@H]1C(=O)Nc1ccc(S(=O)(=O)C(F)F)cc1 returned HT1080 IDH1KD tx inactive, DT40 TDP1 CPT 13µM, TDP1 cell noCPT inconclusive, IL-1B inflam inh inactive, HT1080NT lethal inactive and ELG1 repair inh inactive.
Screening CCc1ccccc1NC1=CC(=O)CC(C)(C)C1 returned HT1080 IDH1KD tx inactive, DT40 TDP1 CPT inactive, TDP1 cell noCPT inactive, IL-1B inflam inh inactive, HT1080NT lethal inactive and ELG1 repair inh inactive.
`O=C(CN1C(=O)/C(=C/c2ccc(Cl)cc2)SC1=S)NC1C=CS(=O)(=O)C1` (centres undefined) gave HT1080 IDH1KD tx inactive, DT40 TDP1 CPT 6.5µM, TDP1 cell noCPT 5.8µM, IL-1B inflam inh inactive, HT1080NT lethal inactive and ELG1 repair inh inconclusive.
Screening Cc1ccc2[nH]c(=O)c(CN(CCCN(C)C)C(=S)NCCc3ccccc3)cc2c1 returned HT1080 IDH1KD tx 18µM, DT40 TDP1 CPT inconclusive, TDP1 cell noCPT inconclusive, IL-1B inflam inh -67, HT1080NT lethal 18µM and ELG1 repair inh inactive.
`COC(=O)c1cc(C)ccc1/C=C1/Cc2c(C)cc(C)cc2C1=O` gave HT1080 IDH1KD tx inactive, DT40 TDP1 CPT 9.2µM, TDP1 cell noCPT inconclusive, IL-1B inflam inh inactive and HT1080NT lethal inactive.
For CC(=O)Oc1ccc(C2(c3ccc(OC(C)=O)cc3)Oc3ccccc3NC2=O)cc1 the results were DT40 TDP1 CPT inconclusive and TDP1 cell noCPT 18.8µM.
For Cc1cccc2cc(CN(CC(C)C)S(=O)(=O)c3ccccc3)c(=O)[nH]c12 the results were HT1080 IDH1KD tx inactive, DT40 TDP1 CPT inconclusive, TDP1 cell noCPT 23µM, IL-1B inflam inh inactive, HT1080NT lethal inactive and ELG1 repair inh inconclusive.
Screening COc1ccc(CC(=O)Nc2ccccc2N2CCOCC2)cc1OC returned HT1080 IDH1KD tx inactive, DT40 TDP1 CPT inactive, TDP1 cell noCPT inactive, IL-1B inflam inh inactive, HT1080NT lethal inactive and ELG1 repair inh inactive.
For CCN1CCN(c2nnc(-n3cccc3C(=O)NCc3ccccc3OC)s2)CC1 the results were DT40 TDP1 CPT 16.4µM and TDP1 cell noCPT inconclusive.
`CCCOc1ccc(/C=C/C(=O)N2CCN(C(=O)c3ccco3)CC2)cc1OC` gave HT1080 IDH1KD tx inactive, DT40 TDP1 CPT inconclusive, TDP1 cell noCPT 13µM, IL-1B inflam inh inactive and HT1080NT lethal inactive.
`Cc1ccc(S(=O)(=O)N2CCCN(C(C)c3nc4ccccc4c(=O)[nH]3)CC2)cc1` (centres undefined) gave HT1080 IDH1KD tx inactive, DT40 TDP1 CPT inconclusive, TDP1 cell noCPT inconclusive, IL-1B inflam inh inactive, HT1080NT lethal inactive and ELG1 repair inh inconclusive.
`COc1cc(OC)cc(-c2noc(-c3csc([C@@H]4O[C@H](CO)[C@H](O)[C@H](O)[C@H]4O)n3)n2)c1` gave HT1080 IDH1KD tx inactive, DT40 TDP1 CPT inactive, TDP1 cell noCPT inactive, IL-1B inflam inh inactive and HT1080NT lethal inactive.
Screening Cc1ccc2[nH]c(=O)c(CN(Cc3cccnc3)Cc3nnnn3CC3CCCO3)cc2c1 (centres undefined) returned HT1080 IDH1KD tx inactive, DT40 TDP1 CPT inactive, TDP1 cell noCPT inactive, IL-1B inflam inh inactive, HT1080NT lethal inactive and ELG1 repair inh inactive.
Cc1ccsc1C(=O)OCC(=O)c1ccc(OC(F)F)cc1 was read as HT1080 IDH1KD tx inactive, DT40 TDP1 CPT inactive, TDP1 cell noCPT inactive, IL-1B inflam inh inactive, HT1080NT lethal inactive and ELG1 repair inh inconclusive.
`COC(=O)c1ccc2c(=O)n(CCN3CCOCC3)c(SCC(=O)Nc3ccc(C)cc3)nc2c1` gave HT1080 IDH1KD tx inactive, DT40 TDP1 CPT inactive, TDP1 cell noCPT inactive, IL-1B inflam inh inactive, HT1080NT lethal inactive and ELG1 repair inh inconclusive.
For CN(CC(=O)Nc1ccc(S(=O)(=O)N2CCCC2)cc1)Cc1cccc(Cl)c1Cl the results were HT1080 IDH1KD tx inactive, DT40 TDP1 CPT 16µM, TDP1 cell noCPT inconclusive, IL-1B inflam inh inactive, HT1080NT lethal inactive and ELG1 repair inh inconclusive.

Bioassay records deposited in PubChem by National Center for Advancing Translational Sciences (NCATS).
